# Data from PubChem BioAssay (NCATS).
# Results filed as inconclusive are left out. A call without a number means that no potency is given here. Active and inactive are the calls of the source. Unless noted, the call rests on the fitted dose curve; in most records, active means well fitted curve in the direction sought with a large enough effect; inconclusive means small, poorly fitted or top-dose-only effect, or another doubt; inactive means no such curve, though single readings can be large; an effect the other way counts as inactive or inconclusive.
# Key:
# CP194 = experiment: qHTS profiling for inhibitors of Plasmodium falciparum proliferation (AID 504749); further: nearly all actives have a fitted effect of over 60% in size; further: potency means the concentration at half of the fitted maximal effect; details: P. falciparum in erythrocytes, SYBR Green DNA, 72 h; series mostly up to 28.7 µM
# How it was run: (§1)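 Infected RBCs, 0.3% parasitemia/2.5% Hct final; cpd 72 h, 37 C, 5% CO2; lysis buffer with saponin/triton/SYBR Green I, o/n RT dark; FI 485/535; norm. to artemisinin (0.29 uM) and DMSO.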
# CP315 = experiment: as above; details: P. falciparum in erythrocytes, SYBR Green DNA, 72 h; series mostly up to 28.7 µM
# How it was run: as §1
# JCK = experiment: as above; details: P. falciparum in erythrocytes, SYBR Green DNA, 72 h; series mostly up to 28.7 µM
# How it was run: as §1
# ATS95 = experiment: as above; details: P. falciparum in erythrocytes, SYBR Green DNA, 72 h; series mostly up to 28.7 µM
# How it was run: as §1
# CP215 = experiment: as above; details: P. falciparum in erythrocytes, SYBR Green DNA, 72 h; series mostly up to 28.7 µM
# How it was run: as §1
# CP335 = experiment: as above; details: P. falciparum in erythrocytes, SYBR Green DNA, 72 h; series mostly up to 28.7 µM
# How it was run: as §1
# Dd2 = experiment: as above; details: P. falciparum in erythrocytes, SYBR Green DNA, 72 h; series mostly up to 28.7 µM
# How it was run: as §1
# ECU = experiment: as above; details: P. falciparum in erythrocytes, SYBR Green DNA, 72 h; series mostly up to 28.7 µM
# How it was run: as §1
# TAB113 = experiment: as above; details: P. falciparum in erythrocytes, SYBR Green DNA, 72 h; series mostly up to 28.7 µM
# How it was run: as §1
# [1] = qHTS Assay for Identification of Small Molecule Antagonists for NFkB Signaling Pathway (AID 895; active means well fitted inhibition curve with a large enough effect in the signal ratio, with a control signal flat, not every such curve was filed as active; the % refers to the signal ratio)
# How it was run: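 Beta-lactamase reporter read-out (460 and 530 nm emission ratio, 405 nm excitation, 2 hrs substrate loading RT) after 5 hr stimulation with 10 pM TNF alpha in compound-treated NFkB-bla ME-180 cells in low-serum medium.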
# [2] = target: Muscarinic acetylcholine receptor M1 (Rattus norvegicus) (UniProt P08482); experiment: qHTS Assay for Antagonists of Acetylcholine Muscarinic M1 Receptor: Kinetic Measurement of Intracellular Calcium Response (AID 943); further: nearly all actives have a fitted effect of over 75% in size
# Sequence of Muscarinic acetylcholine receptor M1 (Rattus norvegicus) (P08482 whole entry, looked up): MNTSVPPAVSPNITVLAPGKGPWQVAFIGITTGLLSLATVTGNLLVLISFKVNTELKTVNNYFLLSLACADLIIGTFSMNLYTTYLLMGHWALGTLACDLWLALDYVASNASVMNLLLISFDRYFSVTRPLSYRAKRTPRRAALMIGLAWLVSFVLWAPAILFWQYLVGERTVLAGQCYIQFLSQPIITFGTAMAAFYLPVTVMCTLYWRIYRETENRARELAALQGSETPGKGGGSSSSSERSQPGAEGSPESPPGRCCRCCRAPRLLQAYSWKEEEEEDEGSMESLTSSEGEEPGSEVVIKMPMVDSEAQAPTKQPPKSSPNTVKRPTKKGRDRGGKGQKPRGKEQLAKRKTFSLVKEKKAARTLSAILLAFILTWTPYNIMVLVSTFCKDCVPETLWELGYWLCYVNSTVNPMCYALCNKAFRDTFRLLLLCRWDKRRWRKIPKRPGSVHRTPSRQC
# How it was run: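 CHO cells expressing rat M1 receptor, Fluo-4 loaded, preincubated 10 min with compound, then stimulated with EC80 carbachol (100 nM final). Kinetic calcium fluorescence over 4 min; response taken as peak over basal signal.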
smiles,measurement,setting,value
C[N+]1(C)C2CC[C@H]1CC(OC(=O)[C@@H](CO)c1ccccc1)C2 (stereo not given in full),Potency,CP194,inactive
same,Potency,CP315,inactive
same,outcome,JCK,inactive
C[C@@H]1O[C@@H](O[C@H]2C[C@@H](O)[C@@]3(CO)[C@H]4[C@H](O)C[C@]5(C)[C@@H](C6=CC(=O)OC6)CC[C@]5(O)[C@H]4CC[C@@]3(O)C2)[C@@H](O)[C@H](O)[C@H]1O,Potency,ATS95,inactive
same,Potency,CP215,inactive
same,Potency,CP335,inactive
same,Potency,Dd2,inactive
same,Potency,ECU,inactive
same,outcome,JCK,inactive
same,Potency,TAB113,inactive
C=C[C@@H]1CN2CC[C@H]1C[C@H]2[C@H](O)c1ccnc2ccccc12,Potency,ATS95,447 nM (active)
same,Potency,CP194,849 nM (active)
same,Potency,CP215,757 nM (active)
same,Potency,CP315,1200 nM (active)
same,Potency,CP335,757 nM (active)
same,Potency,Dd2,891 nM (active)
same,Potency,ECU,199 nM (active)
same,Potency,TAB113,501 nM (active)
O=C(O)[C@H]1CCN1,Potency,[1],inactive
same,Potency,[2],inactive
COc1ccc2c(c1O)-c1cccc3c1[C@H](C2)N(C)CC3,Potency,[1],inactive
O=C1C[C@@H]2OCC=C3CN4CC[C@]56c7ccccc7N1[C@@H]5[C@@H]2[C@H]3C[C@H]46 (tested in a mixture with another compound),Potency,Dd2,10000 nM (active)
C[C@@H]1O[C@H]1P(=O)(O)O,Potency,[2],inactive
COc1ccc2c3c1O[C@@H]1C(=O)CC[C@@]4(O)[C@@H](C2)N(CC2CC2)CC[C@]314,Potency,[1],inactive
C#CCN[C@@H](C)Cc1ccccc1,Potency,[2],inactive
C[C@@H](Cc1ccc(O)cc1)NC[C@@H](O)c1cc(O)cc(O)c1,Potency,[2],inactive
same,Potency,ATS95,inactive
same,Potency,CP194,inactive
same,Potency,CP215,inactive
same,Potency,CP315,inactive
same,Potency,CP335,inactive
same,Potency,Dd2,inactive
same,Potency,ECU,inactive
same,outcome,JCK,inactive
same,Potency,TAB113,inactive
